# Hits are enriched below; roughly 9.3% of the tested compounds scored in any of these assays.
# ELG1 DNA repair: inhibitors of ELG1-dependent DNA repair in HEK293T cells. HEK293T ELG1-luciferase reporter, luminescence, 16 h; DNA damage induced by 5-fluorouridine. Potency, µM (top dose mostly 46.1 µM), inactives show top-dose activity change, negative = inhibition, hits mostly inhibitors. 330,000 compounds, 2.3% hits. AID 504467; note: % is set by controls: 0 for no effect and ±100 for the full control effect; nearly all actives have a fitted effect of over 55% in size
#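 Reporter activity after DNA damage by 5-fluorouridine is monitored. Compound-treated cells incubate 16 hr at 37 °C, then ONE-Glo is added for 30 min before luminescence reading.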
# SMN2 splice up: increases expression of the SMN2 splice variant; HEK293 SMN2-luciferase splicing reporter, luminescence, 30-36 h; Potency, µM (highest dose often 46.1 µM), without a hit: at the top dose activity change, positive = activation, usual class: activators; 210,000 compounds, 2.8% hits; AID 1458; note: % of control where 0% means no effect; nearly all actives have a fitted effect of over 55% in size
#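 HEK293 cells carry an SMN2 minigene-luciferase reporter in which exon 7 inclusion puts luciferase in frame. Cells were seeded at 2000 cells/well, attached for 10-12 hours, then exposed to compounds for 30-36 hours at 37C before ONE-Glo luminescence.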
# Rab9 promoter act: activates the Rab9 promoter | Huh7 Rab9 promoter-luciferase reporter, luminescence, 24 h | Potency, µM (top dose mostly 9.22 µM), without a hit: at the top dose activation, negative = inhibition, usual class: activators | 320,000 compounds, 2.8% hits; note: % of control where 0% means no effect; nearly all actives have a fitted effect of over 60% in size
#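 Luciferase signal after 10 min detection reagent at ambient indicates Rab9 promoter upregulation; stably transfected Huh7 cells were treated 24 h with compound in DMSO at 37 °C, 5% CO2.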
# ELG1 genotoxic: inducers of genotoxicity in HEK293T ELG1-luciferase cells; HEK293T ELG1-luciferase reporter, luminescence, 16 h; Potency, µM (series often up to 46 µM), for the others: top-dose activity change, positive = activation, most hits filed as activators; 330,000 compounds, 1.3% hits; AID 504466; note: % of control where 0% means no effect; nearly all actives have a fitted effect of over 60% in size
#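 16 hr compound incubation (37 °C, 5% CO2) of HEK293T cells carrying luciferase-tagged ELG1; luciferase then measured by ONE-Glo luminescence after 30 min at RT.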
# NPC1 promoter act: NPC1 promoter activation; Huh7 NPC1 promoter luciferase reporter, 24 h; Potency, µM (doses to about 9.22 µM), without a hit: at the highest dose activation, hits mostly activators; 320,000 compounds, 2.4% hits; AID 485313; note: % of control where 0% means no effect; nearly all actives have a fitted effect of over 60% in size
#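 NPC1 promoter–luciferase Huh7 cells; 24 h compound; luminescence.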
# FLuc counter: counter-screen for miR-21 project: firefly luciferase inhibitors or activators; P08659; purified FLuc, Km substrates, luminescence inhibition; Potency, µM (series often up to 57.5 µM), without a hit: at the top dose activity change, negative = inhibition, hits mostly inhibitors; 360,000 compounds, 6.9% hits;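 note: plate controls were vehicle for no effect and reference inhibitor for full effect; nearly all actives have a fitted effect of over 55% in size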
# Target sequence (P08659 whole entry, looked up): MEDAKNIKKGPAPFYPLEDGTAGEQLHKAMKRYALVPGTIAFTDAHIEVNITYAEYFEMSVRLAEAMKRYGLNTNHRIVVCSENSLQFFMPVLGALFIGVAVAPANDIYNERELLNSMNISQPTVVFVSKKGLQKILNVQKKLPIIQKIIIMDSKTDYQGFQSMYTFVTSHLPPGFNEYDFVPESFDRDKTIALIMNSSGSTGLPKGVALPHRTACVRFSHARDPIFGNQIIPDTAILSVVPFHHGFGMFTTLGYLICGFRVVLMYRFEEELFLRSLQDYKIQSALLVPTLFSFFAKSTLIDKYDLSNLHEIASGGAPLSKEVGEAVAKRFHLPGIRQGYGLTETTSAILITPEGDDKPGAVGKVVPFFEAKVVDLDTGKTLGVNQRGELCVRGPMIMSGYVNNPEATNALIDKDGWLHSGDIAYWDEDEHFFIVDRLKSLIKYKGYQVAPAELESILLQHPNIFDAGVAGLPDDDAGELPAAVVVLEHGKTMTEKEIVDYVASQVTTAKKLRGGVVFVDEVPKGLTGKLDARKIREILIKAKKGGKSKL
#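 Biochemical qHTS of compounds, final roughly 60 µM downward over six points, against 10 nM purified firefly luciferase using Km concentrations of substrates (10 uM D-luciferin, 10 uM ATP) in Tris acetate pH 7.5 buffer; luminescence output.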
# Numbers without * were called inactive; ? = inconclusive; . = no result shown; [ ] = remark or other dose. Calls come from the whole dose curve; as a rule, active = well fitted curve in the direction sought with a large enough effect; inconclusive = small, poorly fitted or top-dose-only effect, or another doubt; inactive = no such curve, though single readings can be large; an effect the other way counts as inactive or inconclusive. Potency is the fitted concentration of half-maximal effect.
SMILES,ELG1 DNA repair,SMN2 splice up,Rab9 promoter act,ELG1 genotoxic,NPC1 promoter act,FLuc counter
COc1cccc(-n2cc(-c3ccc(F)cc3)[nH]c2=S)c1,?,.,0.32µM*,?,1.6µM*,?
Clc1ccc(-c2nc3cnccn3c2Nc2ccc3c(c2)OCO3)cc1,-17%,1%,1%,-5%,-6%,?
CCOc1ccc2nc(N3CCCC(C(=O)N4CCN(CC)CC4)C3)sc2c1 (centres undefined),?,?,?,13%,?,21µM*
COc1ccccc1N1CCN(C(=O)c2cccc(S(=O)(=O)N3CCCCCC3)c2)CC1,13µM*,.,-5%,-5%,-3%,3%
Cc1cccc(OCC(=O)Nc2cccc(-c3nc4ccccc4s3)c2)c1,.,3.2µM*,.,.,.,6µM*
COc1ccc(-n2c(-c3ccc(F)cc3)cnc2SCC(=O)NCc2ccco2)cc1,14%,6%,14%,?,0%,24µM*
O=c1oc(CCCO)cc2ccc(C#Cc3ccsc3)cc12,?,.,-9%,12%,?,?
O=C(Nc1cccc(S(=O)(=O)NC2=NCCCCC2)c1)c1cc(-c2ccncc2)nc2ccccc12,?,-6%,2%,-12%,-8%,-11%
COc1ccc(NC(=O)c2coc3ccccc23)cc1OC,?,20%,?,?,?,13µM*
O=C(O)Cn1nc(-c2ccccc2)cc1-c1ccccc1,?,.,11%,2%,-4%,-8%
CN1C(C(=O)NCCc2cccs2)CC2Cn3c(nc4cc5ccccc5cc43)C21 (centres undefined),-23%,.,-1%,-4%,-1%,-20%
CCCn1c2c(c(O)c(C(=O)Nc3ncccc3O)c1=O)CCCC2,-9%,.,-4%,-1%,9%,1%
O=C(c1cc(-c2ccc(Cl)cc2)on1)N1CCCCCC1,?,.,1.1µM*,4.6µM*,0.79µM*,1.9µM*
CC1CN(C2CCN(C(=O)c3ccccc3Cl)CC2)CC(C)O1 (centres undefined),8%,2%,-1%,0%,1%,7%
O=c1cc(-c2ccc(C(F)(F)F)cc2)oc2ccccc12,25%,.,.,0%,.,.
O=C(NC(=S)NC(CO)Cc1ccccc1)c1ccc(F)cc1 (centres undefined),?,.,4µM*,?,1.3µM*,0%
Cc1ccccc1C=O,16%,0%,-1%,2%,-1%,0%
CC(=O)NCCN=C(C)c1sc2ccccc2c1O,?,?,?,11%,?,?
COc1cc(-c2nc3c(c(C)nn3-c3ccccc3)c3cc(OC)c(OC)cc23)ccc1O,18µM*,.,-2%,3%,-11%,5%
CCCCCn1nc(C)c(/C=N\NC(=O)c2cc(C)oc2C)c1C,?,5%,12%,2%,13%,19µM*
COc1ccc2nc(C)cc(SCC(=O)NNC(=O)COc3ccccc3)c2c1,-27%,-7%,-3%,-4%,0%,-3%
CC(C)c1ccc2nc(NC(=O)C3CC3)sc2c1,?,.,1.6µM*,?,1.6µM*,7.6µM*
Cc1cc(C(=O)CSc2nnc(-c3cccnc3)n2-c2ccccc2)c(C)n1CC1CCCO1 (centres undefined),?,-24%,?,12%,21%,19µM*
COc1ccc(C(=O)NC(=O)Nc2ncccc2C)cc1,?,?,3.5µM*,?,?,17µM*
COc1ccc(-c2oc(=O)c3cc(OC)c(OC)cc3c2-c2ccc3c(c2)OCO3)cc1,?,.,.,0%,.,.
CCn1cc(CNC(=O)c2ccc3nc(Cc4ccc(OC)cc4)oc3c2)cn1,2%,.,-3%,-5%,-5%,2%
Cn1cc(C(=O)N2CCc3ccccc3C2)c(=O)c2cc(S(=O)(=O)N3CCCCC3)ccc21,0%,4%,-6%,-2%,1%,4%
Cc1ccc(-c2cc(C(=O)N/N=C/c3c[nH]c4ccccc34)n[nH]2)o1,?,5%,0%,-7%,9%,11µM*
O=C(c1cccs1)N1CCN(C(=O)c2cn(-c3ccccc3)nc2-c2ccccc2)CC1,?,.,.,0%,.,.
